Bioassay records: PubChem BioAssay, The Scripps Research Institute Molecular Screening Center
GPR151 ag = activators of human GPR151; activation, % at 11.2 µM; Q8TDV0; hit rate 1% among 650,000; PathHunter beta-arrestin GPR151 cells, luminescence; in the data active = activation above about 4.9%;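 note: 0% = median of compound wells and 100% = cells with positive control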
FBW7 activator = human FBW7 E3 ligase activation, primary screen; AlphaScreen FBW7–phospho-cyclin E peptide binding, activator screen; hit rate 0.13% among 650,000; normalized activity (activation), % at 26.1 µM; Q969H0; AID 1259310; in the data active = normalized activity above about 1.9%;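 note: purified mutant Fbw7 with reduced substrate affinity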
MITF primary = inhibitors of human MITF | AlphaScreen MITF homodimerization, bead proximity signal | AID 1259374 | O75030 | hit rate 0.91% among 650,000 | inhibition, % at 2.6 µM; in the data active = inhibition above about 50%;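 note: 0% = vehicle wells with protein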
Target sequence (O75030 whole entry, looked up): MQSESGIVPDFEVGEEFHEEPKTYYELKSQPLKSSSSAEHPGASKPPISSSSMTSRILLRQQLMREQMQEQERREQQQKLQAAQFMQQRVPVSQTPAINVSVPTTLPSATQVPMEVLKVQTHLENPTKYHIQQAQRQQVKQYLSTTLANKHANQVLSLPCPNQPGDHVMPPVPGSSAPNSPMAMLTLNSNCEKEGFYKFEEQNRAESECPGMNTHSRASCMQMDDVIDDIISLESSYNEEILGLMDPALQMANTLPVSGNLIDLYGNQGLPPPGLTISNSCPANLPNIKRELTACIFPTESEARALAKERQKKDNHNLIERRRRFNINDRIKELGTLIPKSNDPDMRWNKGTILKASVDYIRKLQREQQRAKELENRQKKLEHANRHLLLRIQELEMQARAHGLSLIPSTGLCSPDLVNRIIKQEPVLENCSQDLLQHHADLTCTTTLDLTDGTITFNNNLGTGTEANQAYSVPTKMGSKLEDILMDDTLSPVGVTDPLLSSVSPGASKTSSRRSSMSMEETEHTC
TEAD-YAP block = TEAD-YAP interaction inhibition; inhibition, % at 9.12 µM; HEK-TIYL cells, TEAD-Gal4/YAP UAS-luciferase luminescence; hit rate 1.4% among 640,000; in the data active = inhibition above about 32%;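 note: 0% = median of test compound wells and 100% = reference inhibitor wells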
MITF confirm = confirmation of human MITF inhibitors. shares compounds with MITF primary. AlphaScreen MITF homodimerization, biotin/His-MITF beads. inhibition, % at 2.6 µM. hit rate 16% among 4,700;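 active = inhibition above a cutoff derived from the DMSO control wells, cut at about 28% in these data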;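 note: 0% = MITF dimer wells with DMSO only; inhibitors lower the bead chemiluminescence by keeping MITF from dimerizing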
AS interf ctr = AlphaScreen optical interference, counter-screen; AID 1259376; LysRS AlphaScreen counterscreen, signal interference, triplicate; hit rate 7.6% among 4,700; inhibition, % at 2.6 µM; shares compounds with MITF primary;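 active = inhibition above a cutoff derived from the DMSO control wells, cut at about 30% in these data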
* hit, by the source's call; / = not tested or not shown. This is a sample that favours compounds with a hit; in the whole collection about 3.5% have one here.

SMILES | GPR151 ag | FBW7 activator | MITF primary | TEAD-YAP block | MITF confirm | AS interf ctr
COc1cc(CN2CCN(Cc3cccc4ccccc34)CC2)cc(OC)c1 | -1 | 0 | 74* | 9 | -11 | 4
Cc1ncc(CN2CCC(C(=O)Nc3ccc(-n4cccn4)cc3)CC2)s1 | -1 | 1 | 15 | -7 | / | /
COc1cc(CN2CCN(C3CCCC(C)C3)CC2)cc(OC)c1O (stereo not given) | 0 | 0 | 74* | 6 | 9 | 26
COc1ccccc1NS(=O)(=O)c1cccc(NC(=O)NC2(C(F)(F)F)Oc3ccc(Cl)cc3O2)c1 (stereo not given) | 0 | 0 | 68* | -7 | -14 | 4
COc1cccc(OCc2nc(N(C)Cc3cccnc3)c3cc(-c4cn[nH]c4)ccc3n2)c1 | 1 | 0 | 18 | -3 | / | /
FC(F)(F)c1cccc(CNc2nc(-c3cccs3)nc3c2ncn3-c2ccccc2)c1 | -3 | 0 | -5 | 4 | / | /
O=C(CNCc1ccccc1F)N1CCN(C(=O)CNCc2ccccc2F)CC1 | 0 | 0 | 61* | 6 | 2 | 18
OCCN1CCN(Cc2ccc(Br)s2)CC1 | 0 | 0 | 59* | 1 | -2 | 5
Cc1nnc(NC(=O)C2CCN(c3nc4ccccc4s3)CC2)s1 | 0 | 0 | 11 | 6 | / | /
Cc1cc(C)cc(C(=O)NCCn2cc(SCC(=O)NCC3CCCO3)c3ccccc32)c1 (stereo not given) | -1 | 0 | -1 | 14 | / | /
O=c1oc2ccccc2c(O)c1Cc1cc(Cl)c2cccnc2c1O | 1 | 0 | 16 | 1 | / | /
CCOCCCNCC(=O)Nc1ccccc1N1CCOCC1 | -1 | 0 | 51* | -4 | 6 | 10
Cc1nnn(-c2nonc2N)c1C(=O)N/N=C/c1ccc([N+](=O)[O-])cc1 | 3 | 0 | -16 | -9 | / | /
Brc1ccccc1OCCCCN1CCNCC1 | 0 | 0 | 51* | -7 | -9 | -6
C=CCc1ccccc1OCCCCN1CCN(C)CC1 | 0 | 0 | 57* | -4 | -7 | -4
CCOC(=O)C1CCN(Cc2ccc(O)c3ncccc23)CC1 | 0 | -2 | 72* | 55* | 114* | 100*
O=C(NC1CCC1)c1cc(COc2cccc3cnccc23)on1 | 0 | 0 | 6 | 27 | / | /
CCCN(CCC)c1ncnc2c1cnn2-c1ccc(Cl)cc1 | 2 | 0 | 5 | 7 | / | /
Cc1cccc(Cl)c1OCCOCCNCCO | 0 | 0 | 73* | 0 | -4 | -8
CCN1CCN(CCCCOc2ccc(C)cc2C)CC1 | 0 | 0 | 59* | -5 | 3 | 8
O=C(CSc1nc(-c2ccccc2)cc(-c2ccccc2)n1)Nc1nc(-c2ccccc2)cs1 | 0 | 0 | 7 | 5 | / | /
COc1ccc(COCC(O)CNCCCn2ccnc2)cc1 (stereo not given) | -4 | 0 | 83* | -1 | 8 | -10
CSc1nnc(CN2CCSCC2)n1C | -1 | 0 | 64* | 4 | -3 | -5
CCOC(=O)CC(=O)CSc1nc(N)c2c3c(sc2n1)CCCC3 | -2 | 0 | 10 | -17 | / | /
Cc1cccc(C(=O)Nc2ccc(N3CCN(C(=O)C(C)C)CC3)cc2)c1 | 0 | 0 | -10 | -5 | / | /
SMILES | GPR151 ag | FBW7 activator | MITF primary | TEAD-YAP block | MITF confirm | AS interf ctr
CN(CCc1ccccn1)Cc1ccc([N+](=O)[O-])cc1 | 0 | 0 | 75* | -6 | 0 | 6
CCCCCCc1ccc(C(=O)Nc2ccccc2C(=O)OCC(=O)c2ccccc2)cc1 | 0 | 0 | 13 | 3 | / | /
NC(=O)N/N=C/c1ccc(OC(=O)c2ccco2)cc1 | -1 | 0 | -2 | -6 | / | /
COc1cc(CN2CCN(Cc3ccco3)CC2)cc(OC)c1OC | -1 | 0 | 71* | 4 | -16 | 1
CN(C(=O)c1cccs1)C(Cc1ccccc1)C1CCN(C(=O)c2ccn(C)n2)CC1 (stereo not given) | 0 | 2 | 74* | -24 | 6 | -1
CCOc1ccccc1NC(=S)NNC(=O)c1ccccn1 | 0 | -2 | 114* | 16 | 117* | 100*
COc1ccc(NC(=O)C(=O)c2ccccc2NC(C)=O)c(OC)c1 | 1 | 0 | 11 | 14 | / | /
O=C(O)CCC(C(=O)O)N1C(=O)/C(=C/c2ccccc2)SC1=S (stereo not given) | -2 | 0 | 3 | 6 | / | /
CCOC(=O)C1CCCN(Cc2cccc(C(F)(F)F)c2)C1 (stereo not given) | 1 | 0 | 52* | -3 | 9 | 11
CCC(=O)c1ccc2cc(OC)ccc2c1 | 2 | 0 | 82* | -13 | 1 | 13
CC(=O)Nc1ccc(Nc2nc(NCCCN3CCCC3=O)nc3c2ncn3-c2ccsc2)cc1 | -1 | 0 | 14 | 40* | / | /
N#C/C(=C\c1ccc(OC(=O)c2ccccn2)cc1)C(N)=O | -1 | 0 | 53* | 10 | 31* | 56*
COc1ccc(C(=O)O/N=C(\N)Cc2ccc(Cl)cc2Cl)cc1[N+](=O)[O-] | 4 | 0 | 6 | 1 | / | /
CC(=O)Nc1ccc(C2NN=C(c3ccccc3)S2)cc1 (stereo not given) | -4 | 0 | 19 | -35 | / | /
Cc1ccc(CN2CCN(S(=O)(=O)c3ccccc3)CC2)cc1 | 3 | 1 | 71* | -3 | -5 | 5
O=[N+]([O-])c1ccccc1CN1CCN(C2CC3CCC2C3)CC1 (stereo not given) | -1 | 0 | 67* | -2 | 11 | 11
COc1cccc(-c2cc(C(=O)N/N=C/c3ccccc3O)[nH]n2)c1 | -1 | 0 | 23 | -18 | / | /
COc1ccccc1NC(=O)CN1N=NC2C(=O)N(c3cccc(Cl)c3)C(=O)C21 (stereo not given) | 0 | 0 | 1 | -6 | / | /
CCOC(=O)/C(C#N)=C/c1ccc(OC(=O)c2ccccn2)cc1 | -3 | -1 | 61* | 17 | 26 | 54*
O=C(Nc1ccccc1)c1cccc(Br)c1 | 1 | 0 | 14 | -25 | / | /
NC(=O)c1ccc(SCC(=O)O)c([N+](=O)[O-])c1 | 0 | 0 | -2 | -8 | / | /
OCCC1CN(Cc2ccncc2)CCN1Cc1ccc(F)cc1 (stereo not given) | 2 | 0 | -4 | -11 | / | /
O=C(CN1CCC(Cn2cnc3ccccc32)CC1)N1CCc2ccccc21 | 0 | 0 | 81* | 35* | 0 | 14
COc1ccc(C(=O)NCC2CCC3(CCN(C(C)C)CC3)O2)cc1F (stereo not given) | -1 | 0 | 3 | -2 | / | /
COc1cc(/C=C(/C#N)c2nc(-c3cc4c(ccc5ccccc54)oc3=O)cs2)ccc1O | 0 | 0 | 3 | -1 | / | /
CC1CCCCN1CC(=O)Nc1ccccc1N1CCCCC1 (stereo not given) | 1 | 0 | 53* | -5 | 6 | 12
COc1ccc(NC(=S)Nc2ccccn2)cc1 | 0 | 0 | -7 | -71 | / | /
